# Reference: paper PMC5540273 (PLoS ONE, 2017)
# Test system: CSNK1G1
# Details: concentration: 1 μM, replicates: in singlicate; n = 1
# 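Further: KINOMEscan kinase panel screen.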
row,SMILES,%Inh
1,Clc1cc(Nc2ncnc3cc[nH]c23)ccc1OCc1ccccn1,2%
2,O=C(Nc1ccccc1F)NC1CCN(c2ccnc(Nc3ccc(F)cc3)n2)C1 (stereo not shown) [GSK1379722],0%
3,Cc1ccc(O)cc1Nc1cc(C(F)(F)F)nc2ccc(-c3ccncc3)cc12 [GW630823],6%
4,C[C@@H]1CCN(C(=O)CO)C[C@@H]1N(C)c1ncnc2[nH]ccc12,0%
5,Cn1cc(-c2ccc3c(c2)CCN3C(=O)Cc2cccc(C(F)(F)F)c2)c2c(N)ncnc21 [GSK2606414],0%
6,Cl.Cn1ccc(-c2cccc(Nc3ccnc4cc(-c5nccs5)ccc34)c2)n1 [GW525701],5%
7,CCc1nc(-c2cccc(N(C)S(=O)(=O)c3ccccc3)c2)c(-c2ccnc(Nc3ccc(N4CCN(C(C)=O)CC4)nc3)n2)s1 [GSK1645895],20%
8,CN1CCC(n2cnc(-c3ccc(F)cc3)c2-c2ccnc(NC3CCNCC3)n2)CC1 [SB-229482],0%
9,Nc1nc(-c2cccnc2)c(-c2ccnc3ccccc23)s1 [GW684083],10%
10,O=C(CCO)NCCn1ccc2ncnc(Nc3ccc(Oc4cccc(C(F)(F)F)c4)c(Cl)c3)c21,0%
11,O=C(NCCCN1CCCC1=O)c1cnc(NCc2cc(Cl)ccc2Cl)nc1NC1CCNCC1,1%
12,Fc1ccc(Nc2nccc(-c3c(-c4ccc(Cl)cc4)nn4ncccc34)n2)cc1F [GW829058],0%
13,c1ccc(-c2ccc3c(-c4ccnc(Nc5ccc6c(c5)OCCO6)n4)cnn3n2)cc1 [GW818941],1%
